# High-throughput results (PubChem BioAssay)
# Shown are actives, neighbours in structure and some others; about 6% of the full set was active somewhere.
# D1 ag = activates the human D1 dopamine receptor | P21728 | AID 504660 | HEK293 T-REx D1 cells, calcium flux, agonist mode | activation, % at 2 µM | actives 1% (n = 360,000); in the data active means activation above about 30%; further: 0% is about no effect
#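 Tetracycline-induced HEK293 TREx D1 cells, force-coupled to calcium signalling, were dye-loaded with a no-wash calcium kit. Compound was pin-added after a 10 s baseline. Fluorescence was read kinetically at 1 cycle/s for 180 s, with calcium rises flagged as agonism.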
# D3 ag = D3 dopamine receptor (human) agonism | P35462 | D3R DiscoveRx beta-arrestin cells, luminescence, 90 min | max activation, % | actives 0.58% (n = 410,000); in the data active means max activation above about 30%; further: 0% is about no effect
# Target sequence (P35462 whole entry, looked up): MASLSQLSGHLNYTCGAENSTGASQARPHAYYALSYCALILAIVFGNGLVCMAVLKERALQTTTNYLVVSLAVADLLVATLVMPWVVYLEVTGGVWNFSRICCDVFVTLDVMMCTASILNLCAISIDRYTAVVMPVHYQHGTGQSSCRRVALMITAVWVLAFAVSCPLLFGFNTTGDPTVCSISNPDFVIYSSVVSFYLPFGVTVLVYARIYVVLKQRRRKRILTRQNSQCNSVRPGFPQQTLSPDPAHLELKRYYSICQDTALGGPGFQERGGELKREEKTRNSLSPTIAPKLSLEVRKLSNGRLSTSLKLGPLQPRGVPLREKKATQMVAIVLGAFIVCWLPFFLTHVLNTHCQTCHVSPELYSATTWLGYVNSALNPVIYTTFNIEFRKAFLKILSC
#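 Cells at 1500/well, incubated overnight, then treated with pinned compounds (dopamine as control) for 90 min at 37 degrees C. DiscoveRx reagent added for 30 - 60 minutes at room temperature; luminescence read.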
# DRD3 antagonist = antagonists of human D3 dopamine receptor; P35462; D3R cells, DiscoveRx beta-arrestin luminescence, antagonist mode; active compounds read low; max response, negative = inhibition, %; actives 2.5% (n = 360,000); AID 652054; in the data active means max response below about -50%; inconclusive means no clear call, values can overlap the other calls; further: on the % scale 0 is the no-effect control and ±100 the full control effect
#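 Cells expressing the human receptor were seeded at 1500 cells/well, incubated overnight at 37 degrees C in 5% CO2, then exposed to library compounds with dopamine controls for 90 minutes at 37 degrees C before luminescent detection.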
# D1 PAM = enhances dopamine response at the human D1 receptor | P21728 | HEK293 TREx D1 cells, calcium flux, dopamine EC20 potentiation | potentiation, % at 10 µM | actives 0.036% (n = 360,000) | AID 504651; in the data active means potentiation above about 30%; further: 0% is about no effect
# D1 antag = human D1 dopamine receptor antagonism; P21728; HEK293 TREx D1 cells, calcium flux, dopamine EC80; active compounds read low; activity change, negative = inhibition, % at 10 µM; actives 3.2% (n = 360,000); AID 504652; in the data active means activity change below about -30%; further: on the % scale 0 is the no-effect control and ±100 the full control effect
#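 Antagonism measured as reduced calcium response to an EC80 dopamine addition following 180 s compound pre-read; cells were inducible HEK293 Trex D1 plated overnight at 30 C, read kinetically at 1 cycle/sec.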
# Numbers without * were called inactive; ? = inconclusive; / = no result shown; ! = repeats disagree.
SMILES,D1 ag,D3 ag,DRD3 antagonist,D1 PAM,D1 antag
Cc1ccc(CN2CCN(/N=C/c3cc(Br)ccc3O)CC2)cc1,3,-37,-87*,4,-7
CSc1ccc(CN2CCN(C3CCCC3)C(CCO)C2)cc1 (centres undefined),2,-20,-4,1,24
Fc1ccc(CN2CC[C@H]3C=CCc4cccc(c43)C2)cc1,0,-60,-53*,-5,-9
CCOC(=O)C1CCCN(c2c(C(=O)c3ccccc3)cnc3ccc(F)cc23)C1 (centres undefined),3,-9,/,1,4
CN1CCN(c2ccc(CNC(=O)C3(C)Cc4c(-c5ccccc5)ccnc4O3)cc2)CC1 (centres undefined),/,-15,-62*,/,/
COc1ccc(CCN(C)CCc2ccc(OC)c(OC)c2)cc1OC,/,-65,-21,/,/
C/C=C/C(=O)Nc1cccc(C2=NOC3(C2)C[C@H](C(N)=O)N(C(=O)/C=C/C)C3)c1 (some centres undefined),0,-19,-25,-1,-42*
Cc1ccc(C(=O)NCCc2ccncc2)cc1,-1,-1,17,-1,-36*
O=C1Nc2ccccc2C12Nc1ccccc1-c1nc3ccccc3n12 (centres undefined),37*,-7,-30,-7,-25
C/C=C\C=C/C(=O)Nc1cccc(C2=NOC3(C2)C[C@H](C(N)=O)N(C(=O)c2ccc(OC)cc2)C3)c1 (some centres undefined),5,8,?,-2,-9
CC(=O)Nc1ccc(NC(=O)C2CCN(c3cnccn3)CC2)cc1,0,1,/,2,3
CC(=O)N1CCc2[nH]c3ccccc3c2C1,-1,-7,-13,2,-13
Cc1cc(C)cc(NC(=O)C(=O)NCCCN2CCOCC2)c1,-1,-2,18,2,-79*!
Cc1cc(/C=C(\C#N)C(=O)OCC(=O)NC(=O)NC(C)(C)C)c(C)n1CCC(C)C,-2,0,39,-4,-51*
CCN(CC)S(=O)(=O)c1ccc2c(c1)N(CC(=O)N1CCN(c3cccc(OC)c3)CC1)C(=O)CO2,0,4,/,-4,-11
O=[N+]([O-])c1ccccc1/C=C/CN1CCN(Cc2ccc3c(c2)OCO3)CC1,3,-9,-79*,-6,-21
O=C(Nc1ccncc1)c1ccc(Cl)c(S(=O)(=O)N2CCCCC2)c1,18,3,21,-8,-39*
CCn1c(/C=C/c2c[nH]c3ccccc23)nc2ccccc2c1=O,1,14,5,1,-14
CCCNC(=O)C(Cc1ccccc1)NC(=O)c1ccc(C(F)(F)F)cc1 (centres undefined),-2,5,8,7,1
O=C(CS(=O)c1cccc(C(F)(F)F)c1)Nc1ccccc1Cl (centres undefined),4,-7,-7,-8,-47*
Oc1c(C(c2ccccn2)N2CCC(Cc3ccccc3)CC2)cc(Cl)c2cccnc12 (centres undefined),8,-17,-112*,-5,0
COCc1cc(=O)[nH]c(SCCS(=O)(=O)c2ccc(Cl)cc2Cl)n1,-1,-8,-62*,-2,-6
CCC1CN(C(=O)N2CCC(C(=O)NCCCc3ccccc3)CC2)c2ccccc2O1 (centres undefined),3,1,/,-6,-2
COCCCNc1nc2c(c(=O)[nH]c(=O)n2C)n1CCCc1ccccc1,1,-2,-5,-3,-2
Cc1nc2c(c(=O)c3ccccc3n2C)c(=O)n1-c1ccccc1,1,-10,-10,-4,19
SMILES,D1 ag,D3 ag,DRD3 antagonist,D1 PAM,D1 antag
O=C(NCc1ccccc1Cl)c1cc2ccccc2o1,34*,1,/,-3,-33*
CCc1ccc(S(=O)(=O)NCc2ccc(C(=O)NCCN(Cc3ccccc3)C(C)C)cc2)cc1,/,-16,-91*,/,/
COc1ccccc1-c1noc(-c2ccc(N3CCN(c4ccccc4)CC3)c([N+](=O)[O-])c2)n1,4,7,/,-3,3
C/C(=N\Nc1cccc(C(=O)O)c1)c1ccc(Cl)s1,5,3,0,5,-59*
CC(Sc1nc2c(c(=O)[nH]1)CCCC2)C(=O)Nc1cc(C(F)(F)F)ccc1Cl (centres undefined),0,6,/,0,13
O=C(NCc1ccco1)c1ccccc1-c1nc(-c2ccc(F)cc2)no1,0,0,8,2,-45*
Cc1ccc(-c2cc(C(=O)NCc3ccccc3)c3c(-c4ccc(C)cc4)[nH]nc3n2)cc1,9,0,/,-2,14
O=C(COC(=O)CSc1ccc(F)cc1)NC1CC1,/,1,16,/,/
Cc1ccc(NC(=O)Cn2cc(S(=O)(=O)N3CCN(c4ccccc4F)CC3)c3ccccc3c2=O)cc1F,5,4,/,3,10
N=C(N)SCc1ccc(Cl)cc1Cl,34*,1,-18,2,6
O=C(CN1CCN(c2cccc(C(F)(F)F)c2)CC1)Nc1cccc(C(F)(F)F)c1,0,-8,?,-4,-8
C#CCOCCOCCOCCNc1nc(N2CCN(C(=O)CCCCCCCCCCNC(=O)[C@H]([C@@H](C)CC)n3cc(CCCCCN)nn3)CC2)nc(N2CCN(C(=O)CCCCCCCCCCNC(=O)[C@H]([C@@H](C)CC)n3cc(CCCCN=C(N)N)nn3)CC2)n1,1,/,/,-5,16
Cc1ccc2oc(=O)cc(CN3CCCCC3)c2c1,0,-4,5,-6,9
Cc1ccc(/C=N/N2CCN(Cc3ccc(C)cc3)CC2)cc1,2,-21,-6,-4,1
Cc1ccccc1Nc1c(-c2ccc(N3CCOCC3)cc2)nc2ccc(Br)cn12,3,-15,/,-1,-8
C/C(N)=C(/C#N)C(=O)COC(=O)c1ccc(C#N)cc1,4,1,-8,-7,-44*
CCOc1ccc(NC(=O)CSC(N)=O)cc1,1,-5,-72*,0,7
O=C(Nc1ccccc1C(=O)OCC(=O)c1c[nH]c2ccccc12)c1ccco1,3,35*,19,-2,-11
CCOCCCNCc1ccc(OCc2ccccc2Cl)cc1,36*,-9,-1,0,-13
O=C(NC(c1ccc(F)cc1)c1ccc2ccccc2n1)C1CCN(Cc2cccc(C(F)(F)F)c2)CC1 (centres undefined),/,-14,-81*,/,/
COc1cccc(C(=O)NCC(=O)NCc2cc(=O)n(C)c(=O)n2C)c1,6,15,4,-4,-36*
COc1ccc(CCNC(=O)CN(C2CCCCC2)S(C)(=O)=O)cc1,2,0,-15,-5,-9
COc1ccc(-c2cc(=O)oc3c4c(ccc23)OCN(Cc2cccc(OC)c2)C4)cc1,5,-22,/,-2,1
O=c1c([N+](=O)[O-])c(O)c2ccccc2n1Cc1ccccc1,8,0,8,-2,4
O=C(CCCn1c2ccccc2c(=O)c2ccccc21)Nc1cccc(Cl)c1,4,9,/,-1,-16
CCCC(=O)Nc1nc2ccc(NC(=O)c3ccc(Br)o3)cc2s1,2,-10,13,-3,9
CCc1ccccc1NC(=O)NC(CC)Cn1nnc2ccccc2c1=O (centres undefined),0,-6,/,-1,2
